# Most compounds without a hit are left out; they make up all but 19% or so of the library.
# DT40 TDP1 no CPT: qHTS for Inhibitors of human tyrosyl-DNA phosphodiesterase 1 (TDP1): qHTS in cells in absence of CPT. DT40 Tdp1-/- hTDP1 cells, no CPT, ATP luminescence, 48 h. Potency, µM (titrated, usually from 46.2 µM), for the others: at the top dose activity change, negative = growth inhibition, usual class: inhibitors. hit rate 15% among 420,000. AID 686978, 2013; note: potency is the fitted concentration of half-maximal effect; nearly all actives have a fitted effect of over 55% in size
#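 Chicken DT40 Tdp1-/- cells stably complemented with human TDP1 were seeded at 400 cells/well with DMSO in place of 20 nM camptothecin. After compound pinning, cells grew at least 48 hr at 37 °C; viability read by CellTiter-Glo luminescence.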
# HT1080-NT tox: kills 2HG-producing HT-1080-NT fibrosarcoma cells; HT-1080-NT fibrosarcoma viability, CellTiter-Glo ATP luminescence, 48 h; Potency, µM (titrated, usually from 46.1 µM), for the others: at the top dose activity, negative = less viability, most hits filed as cytotoxic; hit rate 1.6% among 360,000;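 note: NT is the 2HG producing partner of a matched IDH1 knockdown line; potency is the fitted concentration of half-maximal effect; 0% = DMSO-treated cells and -100% = media-only wells without cells; nearly all actives have a fitted effect of over 55% in size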
#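 Fibrosarcoma NT cells, 750 per well in 5% FBS RPMI, were exposed to compound for 48 hours. Viability: CellTiter-Glo luminescence.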
# HT1080 IDH1KD tx: HT-1080 IDH1 knockdown cell toxicity (counter line); HT-1080 IDH1 knockdown viability, ATP luminescence, 48 h; hit rate 2% among 360,000; AID 686971; Potency, µM (doses to about 46.1 µM), for the others: at the highest dose activity, negative = toxicity, actives largely listed as cytotoxic;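 note: potency is the fitted concentration of half-maximal effect; 0% = DMSO wells and -100% = cell-free medium wells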
#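 Luminescent ATP read-out (CellTiter-Glo, 10 min at room temperature) after 48 h compound exposure at 37 °C gave viability of IDH1-knockdown HT-1080 cells. Activity was normalised to DMSO and cell-free wells, then fitted as concentration-response curves.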
# DT40 TDP1 CPT: growth inhibition of DT40 Tdp1-/-;hTDP1 cells with camptothecin (screen for TDP1 inhibitors); AID 686979; hit rate 12% among 420,000; chicken DT40 Tdp1-/-;hTDP1 cells + 20 nM CPT, ATP luminescence, 48 h; Potency, µM (top dose mostly 46.2 µM), for the others: at the top dose activity change, negative = growth inhibition, hits mostly inhibitors; note: potency is the fitted concentration of half-maximal effect; nearly all actives have a fitted effect of over 55% in size
#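 Chicken DT40 Tdp1-/- cells complemented with human TDP1, 400 cells/well, exposed to compounds plus 20 nM camptothecin for at least 48 h at 37 C; viability read as ATP content by CellTiter-Glo luminescence.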
# IL-1B inflam inh: inhibitors of inflammasome signaling (IL-1 beta secretion) | THP-1 LPS/ATP IL-1B secretion, AlphaLISA, 16 h; hits give low values | activity change, % at 57.5 µM | hit rate 4.7% among 360,000; in the data active = activity change below about -50%; inconclusive = mostly about -30% to -49%
#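 Secreted IL-1B measured by AlphaLISA bead assay after 16 h compound exposure of THP-1 cells; compounds (final up to 57.5 uM) added 1 h before LPS (250 ng/mL) and ATP (1.25 mM) stimulation; lower signal means less secretion.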
# The depositor's hits bear a star; ? = inconclusive; nt = no result given; [ ] = remark or other dose. Unless noted, calls come from the whole dose curve; as a rule, active = well fitted curve in the direction sought with a large enough effect; inconclusive = small, poorly fitted or top-dose-only effect, or another doubt; inactive = no such curve, though single readings can be large; an effect the other way counts as inactive or inconclusive. Unless noted, % is set by controls: 0 for no effect and ±100 for the full control effect.
SMILES,DT40 TDP1 no CPT,HT1080-NT tox,HT1080 IDH1KD tx,DT40 TDP1 CPT,IL-1B inflam inh
CC[C@]12c3[nH]c4cc(-c5ccco5)ccc4c3CCN1C(=O)[C@@H](CC(=O)NCc1ccco1)C[C@@H]2C(=O)N1CCN(C(=O)c2ccco2)CC1,?,-2.3%,-12.8%,?,-3.7
COc1cc(-c2nnc(SCc3c(F)cccc3Cl)o2)cc(OC)c1OC,25.9µM*,-6.9%,-11.5%,?,-57.9*
C=CCNC(=O)C1CC2Cn3c(nc4cc(Cl)c(Cl)cc43)C2N1C (stereo not drawn),-17.7%,4.3%,1.7%,-15.5%,25.0
CC1(C(=O)NCc2ccccc2)CSCC(=O)N1Cc1cccc(C(F)(F)F)c1 (stereo not drawn),?,-20.0%,-0.1%,18.4µM*,-24.2
COc1ccc(Cl)cc1NC(=O)CCS(=O)(=O)c1nc(-c2cccs2)cc(C(F)(F)F)n1,3.26µM*,nt,nt,4.61µM*,nt
COCCCN1C(=O)C(CC(=O)NCCN2CCOCC2)CC(C(=O)N2CCOCC2)=C1C (stereo not drawn),-21.4%,23.6%,13.6%,-9.5%,29.5
COc1ccc(C(=O)Nc2cc(NC(=O)c3ccco3)ccc2OC)cc1Cl,-4.2%,nt,nt,-2.6%,nt
Cc1ccc(C)[n+](CC(=O)c2ccc(-c3ccccc3)cc2)c1,1.84µM*,-7.6%,-3.8%,2.59µM*,-13.0
Cc1ccc(S(=O)(=O)N2CCN(C(C)C(=O)Nc3ccccc3-c3ccccc3)CC2)cc1 (stereo not drawn),16.4µM*,-2.6%,-7.1%,?,0.0
N#C/C(=C/c1ccc2c(c1)OCO2)C(=O)NCCc1c[nH]c2ccccc12,?,?,?,?,-20.9
CC1CN(C(=S)NC(=O)c2cccc([N+](=O)[O-])c2)CC(C)O1 (stereo not drawn),16.4µM*,0.1%,-3.2%[9.24 µM],?,27.7
O=C1NC(=O)C(c2ccccc2)N1 (stereo not drawn),-2.4%,12.1%,12.6%,1.4%,2.1
O=C(CC1(O)C(=O)Nc2ccccc21)c1ccccc1 (stereo not drawn),1.8%,12.0%,-0.3%,?,-18.1
CC(C)(C)NC(=O)C(c1ccncc1)n1c(=O)c(-c2ccccc2)nc2ccccc21 (stereo not drawn),-8.2%,11.3%,18.9%,-6.3%,-9.4
COc1ccc(N=Cc2nc(-c3ccco3)oc2O)cc1,29.1µM*,-4.4%,?,?,-22.2
Cc1cc(NC(=O)CN2C(=O)CSc3ccc(S(=O)(=O)N(C)C)cc32)ccc1Br,20.6µM*,nt,nt,?,nt
CCc1ccc(CN2CCCC(CNS(=O)(=O)c3ccc(OC)cc3)C2)cc1 (stereo not drawn),?,-32.2%,-29.8%,-18.8%,-94.3*
CCOc1ccc2oc(=O)cc(CN3CCN(C(=O)c4ccco4)CC3)c2c1,-0.2%,-8.4%,-16.6%,-1.5%,-12.9
CCC(C)c1ccccc1NC(=O)CN1CCN(C/C=C/c2ccccc2)CC1 (stereo not drawn),-17.7%,-5.5%,-10.3%,-20.1%,-11.8
CCCOc1ccc2ccccc2c1/C=N/n1c(C)nnc1-n1nc(C)cc1C,3.26µM*,?,4.11µM*,3.26µM*,12.0
COc1ccc(C2=NS(=O)(=O)N(C)C(C(=O)NCc3ccco3)=C2)cc1OC,-27.0%,17.4%,5.4%,?,-14.9
CCCS(=O)(=O)NC(=O)C1(C)CCCN(C(=O)c2ccco2)C1 (stereo not drawn),6.0%,17.8%,23.9%,0.2%,-2.5
O=C(O)c1cccc(CN2C(=O)S/C(=C/c3ccccc3[N+](=O)[O-])C2=O)c1,?,-28.2%,?,-18.1%,-82.0*
CCN(c1ccccc1)S(=O)(=O)c1ccc(Cl)c(NC(=O)COC(=O)c2cccc(OC)c2O)c1,18.4µM*,9.0%,16.0%,?,0.0
COc1ccc(N=C2C(=O)N3CCCc4cccc2c43)cc1,?,-12.5%,1.4%,?,0.9
SMILES,DT40 TDP1 no CPT,HT1080-NT tox,HT1080 IDH1KD tx,DT40 TDP1 CPT,IL-1B inflam inh
O=C(Nc1ccc2[nH]c3c(c2c1)CCCC3)c1ccco1,20.6µM*,-16.1%,-21.4%,?,-5.9
COc1cc(C(=O)NNC(=O)CCOc2ccccc2C)cc(OC)c1OC,-17.6%,-0.3%,9.3%,-2.3%,-2.1
Cc1cccc(NC(=O)c2ccc([N+](=O)[O-])o2)c1C,?,23.1µM*,18.4µM*,?,-88.9*
Cn1c(=O)c2c(nc(NCc3ccccc3)n2Cc2ccc(Cl)c(Cl)c2)n(C)c1=O,7.31µM*,nt,nt,8.2µM*,nt
Cc1nn(C)c(C(=O)NCc2ccc(Cl)cc2)c1Cl,4.11µM*,-10.2%,-24.2%,4.11µM*,-9.1
Cc1ccc2c(c1)nnn2C1CCN(C(=O)Nc2ccccc2C)CC1,5.0%,7.3%,15.2%,0.0%,-57.4*
CCOC(=O)CC(NC(=O)c1cc2cc(OC)ccc2oc1=O)c1ccc(OC)cc1 (stereo not drawn),-6.2%,nt,nt,?,nt
CCOC(=O)N1CCc2c(sc(NCc3sccc3C)c2C(=O)Nc2cc(Cl)ccc2OC)C1,?,nt,nt,-23.7%,nt
COc1ccc(CCCNC(=O)C2Cc3c(-c4ccc5c(c4)OCO5)ccnc3O2)cc1 (stereo not drawn),?,9.2µM*,5.8µM*,?,51.6
c1csc(CNc2nc3ccccc3n2CCN2CCOCC2)c1,-6.1%,0.9%,-2.3%,-20.8%,-15.7
CCCCNC(=O)CN1C(=O)NC2(CCCc3ccccc32)C1=O (stereo not drawn),-0.7%,1.7%,-1.6%,1.7%,-9.7
O=C(COC(=O)c1ccc2c(c1[N+](=O)[O-])C(=O)c1ccccc1C2=O)NC1CC1,?,?,?,3.66µM*,-76.5*
Cc1cn(CC(=O)NCC(c2ccccc2)c2ccccc2)c(=O)[nH]c1=O,-11.1%,5.0%,-0.6%,-9.0%,-5.0
CCOC(=O)c1c(C)oc2c1cc(NS(=O)(=O)c1ccc(C(=O)O)cc1)c1ccccc12,-29.9%,-10.5%,-14.8%,-8.9%,32.5
COc1cccc2c1C(=O)c1c(O)c3c(c(O)c1C2=O)CC(O)(C(=O)CO)CC3OC1CC(N(C)C)C(O)C(C)O1 (stereo not drawn),0.146µM*,?,0.411µM*,0.0146µM*,-100.1*
COc1cccc2c1C(=O)c1c(O)c3c(c(O)c1C2=O)C[C@@](O)(C(=O)CO)C[C@@H]3O[C@H]1C[C@H](N)[C@@H](O)[C@H](C)O1,0.146µM*,0.259µM*,0.517µM*,0.164µM*,-27.2
O=C(/C=C/c1cccc(Br)c1)c1ccc2c(c1)OCO2,?,?,?,?,-104.0*
O=C(CCS(=O)(=O)c1nc(-c2cccs2)cc(C(F)(F)F)n1)Nc1ccc(OC(F)(F)F)cc1,-23.6%,nt,nt,?,nt
CC(C)n1nnnc1C1c2ccccc2C(=O)N1Cc1ccccc1 (stereo not drawn),-28.2%,24.6%,17.8%,1.7%,42.7

# Bioassay records (PubChem BioAssay)
